# In the library only some 19% were active in any assay of this set; here they are far more common.
# Shiga inhibitor: inhibitors of Shiga toxin in Vero cells | Vero cells, Shiga toxin protein synthesis inhibition reporter | inhibition, % at 38.7 µM | 9.2% of 290,000 active; in the data active means inhibition mostly above about 28%, no sharp cut-off; inactive means mostly below about 43%; further: 0% is about no effect
# Pf growth 96h: inhibits malaria parasite growth, 96 h | P. falciparum luciferase reporter growth, 96 h | Potency, µM (doses to about 28.7 µM), without a hit: at the top dose activity change, negative = inhibition, hits mostly inhibitors | 6.9% of 320,000 active; further: potency means the concentration at half of the fitted maximal effect; on the % scale 0 is the no-effect control and ±100 the full control effect
#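 Compounds incubated with erythrocytes infected by luciferase-expressing P. falciparum (2% hematocrit, 0.05% parasitemia final) for 96 hours, 37 C in 5% CO2. Growth inhibition scored as decreased luciferase luminescence.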
# MARV entry inh: Marburg virus entry inhibition. Marburg virus pseudotyped entry inhibition, cell reporter. Potency, µM (titrated, usually from 37.8 µM), for the others: at the highest dose activity change, negative = inhibition, most hits filed as inhibitors. 1.8% of 300,000 active. AID 540276; calls by dose curve; tested in HEK293 cells; further: potency means the concentration at half of the fitted maximal effect; on the % scale 0 is the no-effect control and ±100 the full control effect
# Pf growth 48h: P. falciparum growth inhibition at 48 hours (one generation). P. falciparum luciferase growth in erythrocytes, 48 h. Potency, µM (doses to about 28.7 µM), inactives show top-dose activity change, negative = inhibition, most hits filed as inhibitors. 5.9% of 310,000 active; further: potency means the concentration at half of the fitted maximal effect; on the % scale 0 is the no-effect control and ±100 the full control effect
#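 In quantitative HTS format, infected erythrocytes bearing luciferase-reporter parasites were treated for a single generation at 37 C. Luminescence after adding detection reagent served as the growth measure.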
# CHX counter: affects cycloheximide protein synthesis inhibition readout, counter-screen; max response, %; 12% of 300,000 active; AID 2314; cell reporter, cycloheximide protein synthesis inhibition counterscreen; in the data active means max response mostly above about 13%, no sharp cut-off; inactive means mostly below about 14%; further: read at 38.3 µM for the half of the compounds with a filed dose; 0% is about no effect
# LASV entry inh: Lassa virus entry inhibition; Lassa virus pseudotype entry inhibition, cell reporter; Potency, µM (series often up to 37.9 µM), without a hit: top-dose activity change, negative = inhibition, most hits filed as inhibitors; 1.2% of 300,000 active; calls by dose curve; tested in HEK293 cells; further: potency means the concentration at half of the fitted maximal effect; on the % scale 0 is the no-effect control and ±100 the full control effect; nearly all actives have a fitted effect of over 50% in size
# * = called active by the depositor; i = inactive; ? = inconclusive; . = not tested or not shown; [ ] = dose if it differs, or a comment. Unless noted, the call rests on the fitted dose curve; in most records, active means well fitted inhibition curve with a large enough effect; inconclusive means small, poorly fitted or top-dose-only effect, or another doubt; inactive means no such curve, though single readings can be large or run the other way.
SMILES,Shiga inhibitor,Pf growth 96h,MARV entry inh,Pf growth 48h,CHX counter,LASV entry inh
CC(=O)c1cccc(NC(=O)Nc2cnn(Cc3ccc(Cl)cc3Cl)c2)c1,-24,9.3µM*,15%,.,-1,1%
COc1ccc(Cc2nnc(N/N=C/c3ccc(Br)cc3)[nH]c2=O)cc1OC,15,?,.,1%,-2,.
CC(=O)c1c(C)[nH]c(C(=O)CN2CCN(S(=O)(=O)c3ccc(C(C)C)cc3)CC2)c1C,.,12µM*,.,12µM*,.,.
Cc1sc2nc(SCC(=O)NCCO)n(C)c(=O)c2c1C,18,9.3µM*,?,7%,-3,4%
Cc1ccc(C(=O)C2CCN(S(=O)(=O)c3ccccc3C(=O)O)CC2)cc1,-3,14%,?,10%,-2,5%[46.1 µM]
CCOC(=O)c1ccc(NC(=S)NNC(C)(C)C)cc1,84*,-6%,1%,-14%,61*,.
N#CCSCC(=O)Nc1ccc(Br)cc1,-1,.,10%,20%,0,0%
O=C(Nc1cccnc1)Nc1ccc(Br)cc1Cl,56*,.,20%,?,29*,18%
Cc1ccc(-c2c[n+](CC(=O)c3cccs3)c3n2CCC3)cc1,11,4.1µM*,6%[46.1 µM],2.3µM*,3,-19%[46.1 µM]
Oc1cccc(/C=N/NP(=S)(c2ccccc2)c2ccccc2)c1,5,-10%,-12%,.,14*,1%
COc1cccc(C2=Nc3cccc4cccc(c34)N2)c1,16,?,-6%,?,14*,36%
O=C(CSCc1ccccc1)Nc1ccc(F)c(F)c1,73*,-2%,13%,57%,47*,20%
O=C(Cn1cnnn1)Nc1cccc(S(=O)(=O)N2CCCCC2)c1,3,19%,1%[46.1 µM],6%,-2,-3%
CCC(=O)N1CCc2cc(S(=O)(=O)CCC(=O)NCc3ccc(OC)cc3)ccc21,9,7%,1%[46.1 µM],-7%,11,24%[46.1 µM]
Cc1ccc(N=Nc2c(O)n(CN3CCOCC3)c3ccccc23)cc1,106*,i,?,-1%,63*,-4%
O=C(Cn1ncc2c([nH]c3ccccc32)c1=O)NCCCN1CCN(c2ccccc2)CC1,15,3%,.,-16%,8,16%[46.1 µM]
CCOc1ccc(-n2cc(-c3ccccc3)c3c(Nc4cccc(F)c4)ncnc32)cc1,.,.,.,.,.,11%[46.1 µM]
O=C(Nc1ccc2[nH]ccc2c1)c1cccs1,55*,424%,.,152%,27*,.
O=c1sc2ccccc2c(=O)n1Cc1ccccc1F,3,?,-3%[46.1 µM],?,8,-24%[46.1 µM]
O=C(CCC(=O)c1ccc(Oc2ccccc2)cc1)Nc1cccc(Cl)c1,-8,5.9µM*,22%,10%,-5,-1%
O=C(Nc1ccc(NC(=O)c2cc3ccccc3o2)cc1)c1ccc2c(c1)OCCO2,8,i,?,?,12,-18%
CC(C)OC(=O)CSc1nc(N)c(C#N)cc1C#N,42*,-15%,-5%[46.1 µM],-24%,27*,-13%[46.1 µM]
CC1CCN(C(=O)CC#N)CC1,12,19%,.,1%,-2,.
CCCOC(=O)c1cc(-c2ccc(/C=C3/C(=O)N(C)C(=O)C(C#N)=C3C)o2)ccc1Cl,.,.,?,.,.,22%
CCn1c(O)c(N=NC(=O)c2ccc(CSc3nncn3C)cc2)c2ccccc21,-8,12µM*,-40%,10µM*,-1,2%
SMILES,Shiga inhibitor,Pf growth 96h,MARV entry inh,Pf growth 48h,CHX counter,LASV entry inh
CN1CCCC(CC2Oc3ccccc3Sc3ccccc32)C1 (stereo not drawn),-15,?,?,13µM*,-5,?
COc1ccc(NC(=O)c2ccc(NC(=O)C3CC3)cc2)cc1,10,-2%,.,-15%,-2,.
Cc1ccc(C=Nc2ccccc2C(N)=O)cc1,71*,59%,-13%,.,47*,?
CSc1ccc(C2C(C(=O)c3ccco3)=C(O)C(=O)N2c2nnc(SC)s2)cc1 (stereo not drawn),75*,77%,.,65%,36*,.
CCC(C)(C)n1nnnc1C(c1cccs1)N1CCCCC1 (stereo not drawn),-8,8%,.,-16%,-2,.
O=C(Nc1cnn(Cc2c(Cl)cccc2Cl)c1)c1ccc([N+](=O)[O-])cc1,87*,13µM*,-5%[46.1 µM],?,53*,9%
COc1ccc(CCN(Cc2ccccn2)C(=S)Nc2cccc(SC)c2)cc1OC,-3,-28%,-3%[46.1 µM],?,5,0%
COC(=O)c1cc(C)sc1NC(=O)CCCC(=O)O,-6,9.3µM*,5%,-2%,-2,-7%
Cc1ccnn1C(C)C(=O)O (stereo not drawn),9,-5%,4%[46.1 µM],1%,-2,0%
CCCCCOc1ccc(NC(=O)C(=O)NCCCn2ccnc2)cc1,-24,.,?,-11%,-2,11%
COCC(=O)Nc1c(C(=O)Nc2ccc3c(c2)OCO3)oc2ccccc12,11,218%,.,45%,7,.
CCOc1cc(-c2cc(-c3ccc(N)cc3)nc(N)c2C#N)ccc1O,-5,86%,?,12µM*,-6,?
O=C(c1c(F)cccc1F)N1CCCC(c2nc(-c3ccc(F)cc3)no2)C1 (stereo not drawn),.,142%,.,38%,24*,.
CC(=O)C1=C(O)C(=O)N(c2cccc(Br)c2)C1c1ccccc1Cl (stereo not drawn),-2,?,7%[46.1 µM],0%,-2,13%[46.1 µM]
Cc1[nH]c(=O)c(C(=O)/C=C/c2ccccc2F)c2c1CCCC2,-14,5.2µM*,12µM*,3.3µM*,-3,10µM*
CCOc1ccc(CN2CCNC(=O)C2CC(=O)NCc2csc(C(C)C)n2)cc1 (stereo not drawn),-3,2%,.,?,-1,.
O=C(Nc1ccc(S(=O)(=O)N2CCCC2)cc1)N1c2ccccc2Sc2ccccc21,-2,?,?,-21%,-2,?
O=C1CCC(C(=O)OCC(=O)c2ccccc2)N1 (stereo not drawn),14,-6%,?,15%,-2,25%
Brc1ccc(CN2CCN(c3ccccn3)CC2)s1,-11,20%,1%,.,-3,15%
C=CCNC(=O)/C(=C/c1cccc([N+](=O)[O-])c1)NC(=O)c1ccco1,-4,75%,-11%[46.1 µM],7%,-3,-3%
CCOC(=O)N1CCc2c(sc3c2c(=O)n(Cc2ccccc2)c(=O)n3CC(=O)Nc2c(C)cccc2C)C1,.,.,?,.,.,4%[46.1 µM]
CCC(C)c1ccc(NC(=O)c2cnn3c(C(F)F)cc(C)nc23)cc1 (stereo not drawn),-3,117%,?,?,-3,10%
CCCCOc1ccc(/C(N)=N/O)cc1,82*,?,7%,99%,43*,11%
CCc1nnc(NC(=O)C=C(C)C)s1,39*,?,29%,163%,32*,?
CC(C)(C)NC[C@H](O)CSc1nc(-c2ccc(C(N)=O)s2)cs1,.,11µM*,.,?,.,.
Cc1ccc(-c2csc3ncnc(N4CCN(C)CC4)c23)cc1C,2,43%,.,?,3,.
COc1cccc(NC(=O)CN(c2cccc(OC)c2)S(C)(=O)=O)c1,-9,-22%,-11%[46.1 µM],0%,-1,7%
O=C(COc1cccc(NC(=O)c2ccco2)c1)c1ccc(F)cc1,25*,.,?,-21%,15*,4%
O=C1c2cccnc2C(=O)N1Cc1ccc(S(=O)(=O)NCc2ccco2)cc1,-10,?,.,17%,-3,.
